Consider ten molecules from paper PMC5540273 (PLoS ONE, 2017).

The structures appear in SMILES notation.
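Further: kd values determined as follow-up on hits from a single-replicate KINOMEscan panel screen.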

One assay relates to CLK1.
As to `CNc1cc(-c2ccc3c(N)n[nH]c3c2)nc(N)n1` [GSK2224810], the dissociation constant (Kd) is 330 nM.
The same measure, in the same setting: then `CNCc1ccc2nc(NC(=O)c3ccc(C(C)(C)C)cc3)cn2c1`, with 7500 nM.
Same read-out and setting: as for `Cc1cccc2c(-c3ccncn3)c(-c3ccc(F)cc3)nn12` [GW515532], the figure is more than 10000 nM; as for `COc1ccc(CSc2nnc(-c3ccc4nccn4c3)o2)cc1C(F)(F)F`, 70 nM.
Still for that read-out and setting: as for `COc1ccc(CSc2nnc(-c3ccc4ncsc4c3)o2)cc1C(F)(F)F`, the figure is 170 nM; as for `O=C1NC(=O)C(c2ccc(Cl)cc2)=C1Nc1cccc(Cl)c1` [SB-317651], 4400 nM.

A further assay has as its system CLK2.
Take `CNc1cc(-c2ccc3c(N)n[nH]c3c2)nc(N)n1` [GSK2224810]: the dissociation constant (Kd) was 410 nM.
Still for that read-out and setting: as for `Cc1ccc(NC(=O)c2ccc(Cl)cc2)cc1-c1ccc(C(=O)Nc2ccncc2)cc1` [GSK1398467], the figure is more than 10000 nM; as for `COc1ccc(CSc2nnc(-c3ccc4nccn4c3)o2)cc1C(F)(F)F`, 150 nM.
On to `COC(=O)c1cccc(NC(=O)NC2CCN(c3ccnc(Nc4ccc(OC)cc4)n3)C2)c1` (stereo not shown) [GSK1379746], for which the dissociation constant (Kd) is more than 10000 nM.

The next assay concerns CLK3.
Regarding `CC(=O)c1c(C)c2cnc(Nc3ccc(N4CCNCC4)cn3)nc2n(C2CCCC2)c1=O`, the dissociation constant (Kd) is more than 10000 nM.
On the same count and under the same terms, then `CCCCc1nn2ncccc2c1-c1ccnc(NC2CC2)n1` [GW684374], with more than 10000 nM.
On the same count and under the same terms, as for `Cc1cccc2c(-c3ccncn3)c(-c3ccc(F)cc3)nn12` [GW515532], the figure is more than 10000 nM.
